# Compound activity as filed in PubChem.
# Tgondii IFNg: inhibitors of Toxoplasma gondii growth with IFN-gamma; Toxoplasma gondii growth in IFN-gamma-treated host cells; stronger effect = lower value; activity change, negative = inhibition, % (no concentration beside the values); hit rate 3.8% among 69,000; AID 1259416; in the data active = activity change below about -70%, passing the limit was not always enough;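 note: host cells are HeLa cells infected with Toxoplasma gondii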
# A number is an active result; . = inactive. The full list was thinned out, with hits kept by preference.
SMILES,Tgondii IFNg
Fc1ccc2c(CCNCc3cccc(OCC(F)(F)C(F)F)c3)c[nH]c2c1,.
O=C(c1ccc(Br)cc1)N1CCc2c([nH]c3ccccc23)C1c1cccnc1 (stereo not drawn),-85.6
COc1cccc(CNC(=O)Cn2c(=O)ccc3cc(S(=O)(=O)N4CCC(C)CC4)ccc32)c1,-80
Fc1ccc(-c2nnc(-c3nc(NC4CCCCC4)c4ccccc4n3)o2)cc1,-104
CCc1cnc(N2C[C@H]3C[C@H](C(=O)NCc4cccnc4)[C@@H](C2)O3)nc1,.
CO[C@H]1CN(C)C(=O)c2cc(NC(=O)Nc3ccccc3F)ccc2OC[C@H](C)N(CCC(F)(F)F)C[C@@H]1C,.
COc1c(C(=O)O)c(=O)[nH]c2c(OC)cccc12,.
C#C[C@]1(O)CCC2C3CCc4cc(OC5CCCC5)ccc4C3CC[C@@]21C (stereo partly drawn),.
COc1ccc(S(=O)(=O)N2CCN(C(=O)C3OCCc4ccccc43)CC2)cc1 (stereo not drawn),.
COc1ccc(NC(=O)c2ccc3nnc(C4CN(c5ncccn5)CCN4C)n3c2)cc1 (stereo not drawn),.
COc1ccc(C2Sc3ccccc3N=C3c4ccccc4CCC32)cc1 (stereo not drawn),.
CN1C[C@@H](N)C[C@H]1C(=O)NC(C)(C)CNc1cccc(Cl)c1,.
Cc1nc(Nc2ncc(C(=O)Nc3c(C)cccc3Cl)s2)cc(N2CCN(CCO)CC2)n1,-77
O=C(Cn1nc2ccccc2n1)N1Cc2cnn(CCO)c2C1,.
Cc1cccc(CN2CCO[C@H]3[C@H]2CC[C@H]3OCc2cccnc2)n1,.
COc1cccc(-c2nc3c(s2)CN(S(=O)(=O)c2ccc(CC(C)C)cc2)CC3)c1,.
Cn1cnc(S(=O)(=O)N2CCC(c3cccc(Cc4ccccc4)n3)CC2)c1,.
Cc1cc(=O)oc2cc(CN3C[C@H](O)[C@@H](N4CCN(C)CC4)C3)ccc12,.
Cc1ccc(C(C)CCN2CCN(Cc3cccc(F)c3)C(=O)C2)o1 (stereo not drawn),.
O=C(C[C@@H]1CC[C@@H]2[C@H](COC[C@H](O)CN2Cc2cc(F)cc(F)c2)O1)Nc1nccs1,.
O=C(c1ccoc1)N1CC[C@H](OCC2CC2)[C@@H](Cc2ccccc2)C1,.
CC(C)(C)NC(=O)Cn1cc(C(=O)c2ccccc2F)c2ccnc(-c3cccnc3)c21,.
O=C(C[C@H]1COC[C@@H]2CN(Cc3ccoc3)C[C@@H]12)N1CCOCC1,.
O=C1CCCN1CC1CN(CC2CCOC2)Cc2nccn2C1 (stereo not drawn),.
N#Cc1cc2c(cc1C#N)N1CCCc3cccc(c31)O2,-92
SMILES,Tgondii IFNg
CCCCCCCCCCCCCCCC[n+]1ccccc1,-91
CN(C)c1cc(OC2CCN(C(=O)c3c[nH]c4ccccc34)C2)ncn1 (stereo not drawn),-84
Cc1nonc1CN(C)C(=O)CSCc1ccccc1Cl,.
Cc1ccc(CNC(=O)c2cn3c(n2)CCCC3)cc1,.
COc1ccc(C)cc1S(=O)(=O)N1CC(c2ccncc2)C1,.
Cc1noc(C)c1C(=O)Oc1ccccc1,.
Nc1nc(Nc2ccccc2)nc2c1ncn2C1OC(CO)C(O)C1O (stereo not drawn),.
Cc1cc(C)n(Cc2nc(-c3ccc(NC(=O)CCc4ccccc4)cc3)oc2C)n1,.
COc1ccc(NC(=O)c2nnn(Cc3nc(-c4ccc(Cl)cc4)oc3C)c2C)cc1,.
O=C(Nc1cc(F)ccc1F)c1c(O)c2cccnc2n(-c2cccc(F)c2)c1=O,.
COc1ccccc1-c1noc(CCC(=O)N(C)C(C)c2ccon2)n1 (stereo not drawn),.
OC1(c2ccccc2)c2ccccc2-c2ccccc21,.
Cc1noc(C)c1NC(=O)Nc1ccc2c(c1)C(=O)N([C@H](C)CO)C[C@H](C)[C@@H](CN(C)S(=O)(=O)c1cccs1)OCCCC[C@H](C)O2,.
CCc1ccc2c(c1)cc(S(=O)(=O)c1ccccc1)c(=O)n2CC(=O)NCCC1=CCCCC1,.
COc1cccc(CNC(=O)c2c(O)c3cccnc3n(-c3ccc(F)cc3)c2=O)c1,.
O=C1CC2(CCN(C(=O)NCc3ccc(F)cc3)CC2)Oc2ccccc21,.
CC(C)(C)c1ccc2c(c1)OCCOCCOCCOCCO2,.
Fc1cccc(CNc2c3c(nc4cc(-c5cccc(Cl)c5)nn24)CCC3)c1,-90
Cc1nc([C@H]2C[C@H]3CCN(C(=O)c4cnccn4)C[C@@H]3O2)sc1C,.
Cc1cc2cc(C(=O)NCCS(=O)(=O)NC3CCCCC3)ccc2o1,.
CCN1c2cc(C)ccc2-n2cccc2C12CCN(S(=O)(=O)c1ccc(OC)c(Cl)c1)CC2,-100
COc1ccc(-c2nc3c(s2)CN(C(=O)Nc2cc(C)ccc2C)CC3)cc1,.
O=C1C[C@@H](c2ccccc2)C(=O)N[C@H](c2ccc3c(c2)OCO3)C/C=C\C[C@@H](c2ccc(F)cc2)N1,.
CCN(CC)C(=O)Oc1ccnc2cc(Cl)ccc12,.
Cc1cccc(-c2nnc(-c3nc(NCc4ccccc4C)c4ccccc4n3)o2)c1,-91
SMILES,Tgondii IFNg
COC(=O)c1c(NCCc2cccs2)c2ccc(F)cc2[nH]c1=O,.
CC(C)c1nccc(CN2CCN(S(=O)(=O)c3ccccc3)CC2)n1,.
Cc1ncsc1CCN(C)c1nc(-c2cccnc2)nc2c1cnn2C,.
CCn1cnnc1CCNC(=O)c1cccc(CC2CCNCC2)c1,.
COc1cc2c(cc1OC)C1c3ccccc3N(Cc3ccccc3)C(=O)N1CC2 (stereo not drawn),.
CCCCN(CC)C(=O)c1ncn2c1CN(CC1CC1)S(=O)(=O)c1ccccc1-2,.
NCC[C@@H]1CC[C@H](NC(=O)NC2CCCCC2)[C@H](CO)O1,.
CCCCN(C)C(=O)c1cc2cccnc2n(Cc2ccccc2F)c1=O,.
Cc1c(NCc2cccnc2)cccc1C(=O)NCc1cccc2[nH]ccc12,.
COC(=O)C1=C(C)NC(C)=C(C(=O)NCCCN2CCC(c3ccccc3)(c3ccccc3)CC2)C1c1ccc([N+](=O)[O-])cc1 (stereo not drawn),-76
CS(=O)(=O)c1ccc(-c2cnc(N)c(C(=O)Nc3ccccc3)n2)cc1,-86
COc1ccc(CN2COc3ccc(Cl)cc3C2)cc1,-89
O=c1cc(CN2CCCC2)nc2n1CCCN(Cc1ccco1)C2,.
CN1CCN(c2ccc3cc(Cl)ccc3n2)CC1=O,.
CN(C)CCN1C[C@H]2OCCN(Cc3cnn(C)c3)[C@H]2C1,.
O=C(Cc1cccs1)N1CCc2c([nH]c3ccccc23)C1c1ccc(Cl)cc1 (stereo not drawn),-118
C=CCNc1ccccc1C(=O)N1CCC(C(C)COC)CC1 (stereo not drawn),.
CC(=O)N1CCc2cc(NC(=O)C3=NN(C4CCS(=O)(=O)C4)C(=O)CC3)ccc21 (stereo not drawn),.
Cc1coc2c1C(=O)C(=O)c1c-2ccc2c(C)cccc12,-72
COCCO[C@H]1CCN(C(=O)c2ccc[nH]2)[C@H]1Cc1cnn(C)c1,.
c1cncc(Oc2ccc(-n3ccnc3-c3ccncc3)cc2)c1,.
CS(=O)(=O)NC1COCCC12CCN(C(=O)c1cccnc1)CC2 (stereo not drawn),.
CCN1c2cc(C)ccc2-n2cccc2C12CCN(S(=O)(=O)c1ccc(Cl)s1)CC2,.
Cc1oc(-c2ccccc2)nc1Cc1noc(Cc2ccc(F)cc2)n1,.
O=C([C@H]1[C@H](CO)[C@H]2Cn3c(ccc(C4=CCCC4)c3=O)[C@@H]1N2C(=O)c1cccnc1)N1CCOCC1,.
COCCNC(=O)[C@@H]1CC2C(CCN2c2cc(OC)ncn2)O1 (stereo partly drawn),.
O=CNC1CCCc2c1[nH]c1ccc(Cl)cc21 (stereo not drawn),-81
Cc1[nH]n(-c2ccccc2)c(=O)c1C(=O)c1ccccc1,.
O=C(c1csnn1)N1CCC2(c3ccccc3)CN(CCO)CC2C1 (stereo not drawn),.
